Tests used:
Assay in all cases: PBM binding z-score (relative to random genomic background probes); higher = stronger binding; sequences stand for … in GC…GCGATTGACAGCGTAGAATGAAGG
[1] = tested on: FXR:RXRa (NR concentration 270 nM, RXRa partner concentration 90 nM)
How it was run: (§1)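 Each nuclear receptor dimer, without ligand, was incubated for 1 h on custom Agilent 4×180K protein-binding microarrays. Binding was detected with antibodies against each partner (one per run), and scanned fluorescence was regression-normalized. The binding z-scores are referenced to random human genomic background probes.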

[2] = tested on: LXRa:RXRa (NR concentration 270 nM, RXRa partner concentration 90 nM)
How it was run: as §1

[3] = tested on: LXRa homodimer (NR concentration 270 nM)
How it was run: as §1

[4] = tested on: LXRb:RXRa (NR concentration 270 nM, RXRa partner concentration 90 nM)
How it was run: as §1

[5] = tested on: LXRb homodimer (NR concentration 270 nM)
How it was run: as §1

[6] = tested on: PPARa:RXRa (NR concentration 270 nM, RXRa partner concentration 90 nM)
How it was run: as §1

[7] = tested on: PPARg:RXRa (NR concentration 180 nM, RXRa partner concentration 90 nM)
How it was run: as §1

[8] = tested on: PPARg:RXRa 270nM:90nM, anti-RXR (NR concentration 270 nM, RXRa partner concentration 90 nM)
How it was run: as §1

[9] = tested on: PPARg:RXRa 30nM:10nM, anti-RXR (NR concentration 30 nM, RXRa partner concentration 10 nM)
How it was run: as §1

[10] = tested on: PPARg:RXRa 90nM:30nM, anti-RXR (NR concentration 90 nM, RXRa partner concentration 30 nM)
How it was run: as §1

| Sequence | PBM binding z-score [1] | PBM binding z-score [2] | PBM binding z-score [3] | PBM binding z-score [4] | PBM binding z-score [5] | PBM binding z-score [6] | PBM binding z-score [7] | PBM binding z-score [8] | PBM binding z-score [9] | PBM binding z-score [10] |
| --- | --- | --- | --- | --- | --- | --- | --- | --- | --- | --- |
| ATCGAAAGGTCGTGAGGTGGGTATACAGAAAGGC | 5.14 | 4.18 | 0.358 | 3.28 | 0.784 | 4.96 | 3.35 | 3.96 | 1.29 | 2.77 |
| TCTGCTAGGTCAACGATGGTCCGCTAATCTGCTA | 2.99 | 2.08 | -0.377 | 1.02 | -0.262 | 3 | 2.07 | 2.75 | 1.9 | 2.22 |
| ATCTCTAGGTAACCAAGTTCGGTGAATGCCGAAC | 0.162 | 0.167 | 0.0553 | 0.11 | 0.555 | 0.569 | 0.336 | 0.74 | 0.0695 | 0.909 |
| ACTAGCAGGCCAAGTTTGGGTCACTCGAACAAAG | 0.398 | 0.0952 | -0.533 | 0.67 | -0.727 | 1.33 | 0.0973 | 0.504 | -0.62 | 0.14 |
| TGAATGAGGTTGTAAGATCAGGGAACGTTGCAAA | -0.0998 | -0.208 | -0.429 | -0.35 | 0.0245 | 0.282 | -0.0383 | 0.349 | 0.261 | 0.21 |
| TCTTGTAGATCAACAGGAGGTTAAGAAAGATCGA | 0.227 | 1.19 | 0.133 | 0.709 | -0.3 | 1.22 | -0.0134 | 1.2 | 2.19 | 1.56 |
| CTACCAAGGTGAGCAAGGTCGTTGATTACTATTC | 0.474 | 0.615 | -0.2 | 0.949 | -0.778 | 1.59 | 0.312 | 0.556 | -0.319 | -0.252 |
| AATACAGGGTCATCGTAGGCCTGAGTACGCACAG | 7.54 | 5.77 | 1.91 | 4.6 | 1.13 | 5.95 | 6.49 | 5.92 | 2.71 | 4.74 |
| CCTACTGGGCCAGAAAGGTCATTGATGCCGATAA | 3.9 | 4.7 | 3.35 | 4.16 | 0.28 | 4.76 | 2.59 | 3.87 | 1.21 | 2.91 |
| CCCAGTTGGTCAAGGTCACACACGCTATAGGTAC | 4.07 | 4.03 | 2.72 | 3.8 | 0.738 | 4.18 | 3.3 | 3.56 | 1.14 | 2.57 |
| ATATGTAGGTTAGCTGGGGGCATTCAGACTAGGC | 0.978 | 3.73 | 0.963 | 4.51 | 9.63 | 4.09 | 4.83 | 4.61 | 2.3 | 3.72 |
| CGAACTAGGTCATTGACAGGACAGTAAATAGTAA | 4.05 | 2.93 | 0.467 | 2.31 | -0.338 | 4.66 | 7.77 | 6.44 | 3.43 | 5.8 |
| ACTAGCAGGCCAAGGGTAACTCAAGATTAGTCCG | -0.105 | 0.773 | -0.457 | -0.0796 | -0.553 | 1.83 | 3.38 | 4.86 | 2.86 | 4.78 |
| TCTTGTAGATCAAGCAGGTTGAGAAAGCCTGAGT | 0.128 | 0.187 | -0.471 | -0.223 | -0.57 | 0.441 | -0.512 | 0.973 | 2.32 | 1.66 |
| CCGACTGGGGCATAACGTTACCATAAGCCAGCCC | -0.396 | -0.323 | -0.401 | -0.205 | -1.06 | 0.0712 | 0.89 | 0.484 | -0.471 | 0.117 |
| TAGCTTAGGTCATTCAGGGGCCAGTATAGAAAGC | 4.82 | 4.33 | 0.984 | 3.31 | 1.67 | 3.69 | 1.38 | 2 | 0.369 | 1.11 |
| TAGGCTAGGTCAGATCGGGCCAGTATACGCTATA | 1.84 | 0.947 | -0.397 | 0.688 | -0.542 | 1.42 | 0.684 | 0.646 | -0.0664 | 0.434 |
| ATCGACAGGTCGTGAGGTGAGTATACAGAAAGGC | 1.05 | 1.19 | 0.0757 | 0.943 | 0.0816 | 2.14 | 1.15 | 0.86 | 0.126 | 0.461 |
| TAGCCTAGGTCAGATAGGGCCAGTATACGCTATA | 2.49 | 0.979 | -0.0979 | 0.697 | -0.375 | 1.59 | 0.726 | 0.567 | -0.0576 | 0.283 |
| CGAGCTAGGTCAGAACAGGACAGTGAAGGATGAT | 1.62 | 0.749 | -0.308 | -0.00924 | -0.647 | 1.11 | 1.11 | 0.596 | -0.277 | 0.0129 |
| CCGACTGGGCCAAAGGTTACCATACTCAGTACGA | 1.06 | 1.26 | 0.13 | 2 | -0.974 | 5.39 | 10.7 | 9.42 | 9.58 | 10.6 |
| CCTACTGGGACATCAGGTCATTGATATCAACGTT | 1.42 | 1.88 | 2.8 | 2.06 | 0.52 | 2.67 | 2.46 | 3.36 | 1.61 | 3.06 |
| AGAACGAGGGCACGCTGAGTTGATAGTAGAGTAG | 0.725 | 0.439 | -0.765 | 0.35 | -0.699 | 2.1 | 1.94 | 1.62 | 0.448 | 0.971 |
| CGTCCAAGGTCAATGCTAGGTCAGTGATAGCATT | 6.64 | 5.38 | 2.71 | 4.07 | 0.685 | 5.03 | 4.12 | 4.4 | 1.74 | 3.05 |

From the supplement of paper PMC6555819
